The test system of test [1] is Nanoluciferase (engineered Oplophorus gracilirostris luciferase). In words: Primary Nanoluciferase (NLuc) qHTS assay for identification of artifact compounds. (AID 1845222).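 Further: NLuc secreted into diluted conditioned medium of S16 cells.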 Particulars: NLuc-conditioned medium, Nano-Glo luminescence, 5 min; series mostly up to 54.1 µM. In short, it runs like this: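 qHTS format, against NLuc in S16 cell-conditioned medium. Nano-Glo substrate 1:100 was added after 15 min at room temperature. Luminescence was taken after a further 5 min.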

The nature of test [2]: Primary redox qHTS assay for identification of artifact compounds. (AID 1845223). The conditions noted are these: Amplex Red/HRP redox cycling with DTT, fluorescence; series mostly up to 53.8 µM. The procedure, abridged: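 Amplex Red (25 uM) and HRP (250 mU/mL) in HBSS, with compounds for 15 min, then 250 uM DTT for 30 min, room temperature, dark. Fluorescence 525/598 nm read; normalized to DMSO and 10 uM DA3003; Hill fit.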

Test [3] can be described thus: Quantitative High-Throughput drug screen in 47 multiple myeloma cell lines against the NCATS MIPE library collection: FR4_PLB cell viability assay (AID 1918924; further: nearly all actives have a fitted effect of over 35% in size; further: potency means the concentration at half of the fitted maximal effect). The conditions noted are these: FR4_PLB myeloma cells viability, CellTiter-Glo ATP, 48 h; series mostly up to 45.8 µM. In short, it runs like this:
(§1)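 Inhibition of cell viability is measured here. Each line was plated at 500 cells per well, treated with MIPE 4.0 drugs, kept 48 hours at 37C, then assayed for ATP content by CellTiter-Glo luminescence.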

Test [4] can be described thus: Quantitative High-Throughput drug screen in 47 multiple myeloma cell lines against the NCATS MIPE library collection: Delta47_JCRB cell viability assay (AID 1918925; further: nearly all actives have a fitted effect of over 45% in size; further: potency means the concentration at half of the fitted maximal effect). The conditions noted are these: Delta47 myeloma viability, CellTiter-Glo ATP, 48 h; series mostly up to 45.8 µM. The procedure, abridged: (§2)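 Primary qHTS used for cherry-picking: cells at 500/well, library compounds for 48 h (37C, 5% CO2), luminescent ATP assay.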

Test [5] can be described thus: Quantitative High-Throughput drug screen in 47 multiple myeloma cell lines against the NCATS MIPE library collection: ARP1_JJKsccF8 cell viability assay (AID 1918928; further: nearly all actives have a fitted effect of over 40% in size; further: potency means the concentration at half of the fitted maximal effect). The conditions noted are these: ARP1 myeloma cells viability, CellTiter-Glo ATP, 48 h; series mostly up to 45.8 µM. In short, it runs like this: (§3)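 Here, 48 h treatment with MIPE 4.0 agents at 37 °C preceded an ATP luminescence read. Plating density was 500 cells per well.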

Test [6] can be described thus: Quantitative High-Throughput drug screen in 47 multiple myeloma cell lines against the NCATS MIPE library collection: Karpas620_DSMZ cell viability assay (AID 1918959). Further: nearly all actives have a fitted effect of over 30% in size. Further: potency means the concentration at half of the fitted maximal effect. Particulars: Karpas620 myeloma viability, CellTiter-Glo ATP luminescence, 48 h; series mostly up to 45.8 µM. The procedure, abridged:
as §1

Test [7] is described as follows: Quantitative High-Throughput drug screen in 47 multiple myeloma cell lines against the NCATS MIPE library collection: KMM1_JCRB cell viability assay (AID 1918960). Further: nearly all actives have a fitted effect of over 30% in size. Further: potency means the concentration at half of the fitted maximal effect. The conditions noted are these: KMM1 myeloma viability, CellTiter-Glo ATP luminescence, 48 h; series mostly up to 45.8 µM. The procedure, abridged: as §3
Test [8] in a line: Quantitative High-Throughput drug screen in 47 multiple myeloma cell lines against the NCATS MIPE library collection: Karpas417_ECACC cell viability assay (AID 1918961). Further: potency means the concentration at half of the fitted maximal effect. The conditions noted are these: Karpas417 myeloma viability, CellTiter-Glo ATP luminescence, 48 h; viability (% of DMSO): at 45.8 µM (top of the series). The procedure, abridged:
(§4)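 qHTS of the MIPE 4.0 collection: 500 myeloma cells/well, 48 h drug exposure at 37C in 5% CO2, then CellTiter-Glo for 5 min at room temperature before luminescence reading.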

Test [9] in a line: Quantitative High-Throughput drug screen in 47 multiple myeloma cell lines against the NCATS MIPE library collection: KHM11_PLB cell viability assay (AID 1918962). Further: nearly all actives have a fitted effect of over 35% in size. Further: potency means the concentration at half of the fitted maximal effect. The conditions noted are these: KHM11 myeloma cell viability, CellTiter-Glo ATP luminescence, 48 h; series mostly up to 45.8 µM. In short, it runs like this:
as §1

The nature of test [10]: Quantitative High-Throughput drug screen in 47 multiple myeloma cell lines against the NCATS MIPE library collection: JIM3_ECACC cell viability assay (AID 1918963; further: nearly all actives have a fitted effect of over 35% in size; further: potency means the concentration at half of the fitted maximal effect). Particulars: JIM3 myeloma viability, CellTiter-Glo ATP, 48 h; series mostly up to 45.8 µM. In short, it runs like this: as §1
Test [11] is described as follows: Quantitative High-Throughput drug screen in 47 multiple myeloma cell lines against the NCATS MIPE library collection: JIM1_ECACC cell viability assay (AID 1918964; further: potency means the concentration at half of the fitted maximal effect). The conditions noted are these: JIM1 myeloma viability, CellTiter-Glo ATP luminescence, 48 h; series mostly up to 45.8 µM. In short, it runs like this: as §2
Test [12] in a line: Quantitative High-Throughput drug screen in 47 multiple myeloma cell lines against the NCATS MIPE library collection: INA6_PLB cell viability assay (AID 1918965; further: nearly all actives have a fitted effect of over 55% in size; further: potency means the concentration at half of the fitted maximal effect). Particulars: INA6 myeloma viability, CellTiter-Glo ATP luminescence, 48 h; series mostly up to 45.8 µM. In short, it runs like this: as §4
A short description of test [13]: Quantitative High-Throughput drug screen in 47 multiple myeloma cell lines against the NCATS MIPE library collection: H1112_PLB cell viability assay (AID 1918967; further: potency means the concentration at half of the fitted maximal effect; nearly all actives have a fitted effect of over 30% in size). Particulars: H1112 myeloma cells viability, ATP luminescence, 48 h; series mostly up to 45.8 µM. The procedure, abridged:
as §2

Test [14] can be described thus: Quantitative High-Throughput drug screen in 47 multiple myeloma cell lines against the NCATS MIPE library collection: Karpas25_ECACC cell viability assay (AID 1918968; further: potency means the concentration at half of the fitted maximal effect; nearly all actives have a fitted effect of over 35% in size). The conditions noted are these: Karpas25 myeloma viability, CellTiter-Glo ATP, 48 h; series mostly up to 45.8 µM. The procedure, abridged:
as §2

Test [15] can be described thus: Quantitative High-Throughput drug screen in 47 multiple myeloma cell lines against the NCATS MIPE library collection: KMS27_JCRB cell viability assay (AID 1918970). Further: nearly all actives have a fitted effect of over 30% in size. Further: potency means the concentration at half of the fitted maximal effect. Particulars: KMS27 myeloma cells, CellTiter-Glo ATP viability, 48 h; viability (% of DMSO): at 45.8 µM (top of the series). The procedure, abridged: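 Each line is seeded at 500 cells per well and treated with library compounds for 48 hours under 37 °C, 5% CO2. CellTiter-Glo is then added for 5 min at room temperature before median relative luminescence is recorded.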

A short description of test [16]: Quantitative High-Throughput drug screen in 47 multiple myeloma cell lines against the NCATS MIPE library collection: KMS12BM_JCRB cell viability assay (AID 1918971). Further: nearly all actives have a fitted effect of over 35% in size. Further: potency means the concentration at half of the fitted maximal effect. The conditions noted are these: KMS12BM myeloma viability, CellTiter-Glo ATP, 48 h; series mostly up to 45.8 µM. The procedure, abridged: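 Viability readout: CellTiter-Glo luminescence following 5 min room-temperature incubation with reagent. Prior exposure: 48 h, 37C, humidified 5% CO2, 500 cells per well.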

Test [17] in a line: Quantitative High-Throughput drug screen in 47 multiple myeloma cell lines against the NCATS MIPE library collection: JJN3_DSMZ cell viability assay (AID 1918966; further: nearly all actives have a fitted effect of over 50% in size; further: potency means the concentration at half of the fitted maximal effect). Particulars: JJN3 myeloma cells viability, CellTiter-Glo ATP, 48 h; series mostly up to 45.8 µM. In short, it runs like this:
as §2

Test [18] is described as follows: Quantitative High-Throughput drug screen in 47 multiple myeloma cell lines against the NCATS MIPE library collection: AMO1_DSMZ cell viability assay (AID 1918927; further: nearly all actives have a fitted effect of over 30% in size; further: potency means the concentration at half of the fitted maximal effect). The conditions noted are these: AMO1 myeloma cells viability, CellTiter-Glo ATP luminescence, 48 h; series mostly up to 45.8 µM. In short, it runs like this:
as §2

The nature of test [19]: Quantitative High-Throughput drug screen in 47 multiple myeloma cell lines against the NCATS MIPE library collection: ARD_JJKsccE7 cell viability assay (AID 1918929; further: potency means the concentration at half of the fitted maximal effect). Particulars: ARD myeloma cell line viability, CellTiter-Glo, 48 h; series mostly up to 45.8 µM. In short, it runs like this: as §2
Test [20] can be described thus: Quantitative High-Throughput drug screen in 47 multiple myeloma cell lines against the NCATS MIPE library collection: EJM_DSMZ cell viability assay (AID 1918926; further: nearly all actives have a fitted effect of over 30% in size; further: potency means the concentration at half of the fitted maximal effect). Particulars: EJM myeloma cell viability, CellTiter-Glo ATP, 48 h; series mostly up to 45.8 µM. The procedure, abridged:
as §2

Values without a mark were called inactive. Records with an inconclusive call do not appear. Activity calls are given as the source filed them. The call rests on the fitted dose curve; in most records, active means well fitted curve in the direction sought with a large enough effect; inconclusive means small, poorly fitted or top-dose-only effect, or another doubt; inactive means no such curve, though single readings can be large; an effect the other way counts as inactive or inconclusive.

`Cc1ccccc1-n1c(Cn2nc(-c3cccc(O)c3)c3c(N)ncnc32)nc2cccc(C)c2c1=O`: the Potency entry in test [1] was “inactive”. The call in [2] was inactive. In addition, the Potency in test [3] is 8.33 µM (active); in test [4] it was 2.96 µM (active); in test [5], 3.32 µM (active); in test [6], 0.833 µM (active); in [7] it was 0.935 µM (active); in test [8], 4.18 µM (active). Further, the Potency in test [9] is 18.7 µM (active); in test [10], 3.72 µM (active); in [11] it was 1.18 µM (active); in test [12], 1.05 µM (active); in test [13], 2.64 µM (active); in [14], 2.64 µM (active). For the same compound, the Potency is 0.469 µM (active) in test [15] and 8.33 µM (active) in [16].
As for `O=C1C(c2c(O)[nH]c3ccccc23)=Nc2ccccc21`, the Potency result in [1], in test [9], in test [10], in [12] and in [15] was “inactive” throughout. In [2], the compound was classed as inactive. Further, the Potency in test [3] was 14.8 µM (active); in test [5], 6.62 µM (active); in test [17] it was 6.62 µM (active); in [16] it was 5.9 µM (active).
Regarding `Nc1[nH]nc2nnc(-c3c(-c4ccccc4)nn4ccccc34)cc12`, the Potency result in [1] and in test [16] was “inactive” in each case. Moreover, the call in [2] was inactive. Also, the Potency in test [4] is 4.69 µM (active); in [18] it was 1.66 µM (active); in [19], 2.96 µM (active); in test [6], 16.6 µM (active); in [7] it was 4.69 µM (active); in test [9] it was 10.5 µM (active). For the same compound, the Potency was 9.35 µM (active) in [10]; 3.32 µM (active) in test [11]; 1.05 µM (active) in test [12]; 4.18 µM (active) in test [13]; 1.66 µM (active) in [14]; 1.87 µM (active) in test [15].
For `C=CC(=O)Nc1cccc(Sc2nc(Nc3ccc(N4CCN(C)CC4)cc3)ncc2Cl)c1`, the Potency entry in test [1] is “inactive”. The compound was called inactive in test [2]. Besides, the Potency in test [20] is 18.7 µM (active); in test [17] it was 37.2 µM (active).
On to `CN1C(=O)C(Cc2c[nH]c3ccccc23)NC1=S` (configuration not stated), for which the Potency entry in test [1], in test [3], in [4], in test [20], in [18] and in test [5] was “inactive” throughout. Besides, the Potency result in test [19], in [6], in test [7], in [10], in [12] and in [17] was “inactive” each time. In addition, in [2], the call was inactive. For the same compound, in test [16], the Potency is 13.2 µM (active).
As for `Cc1c(C(=O)Nc2ccc(N3C[C@@H](C)O[C@@H](C)C3)nc2)cccc1-c1ccc(OC(F)(F)F)cc1`, the Potency result in [1] and in test [10] was “inactive” in each case. Further, the call in test [2] was inactive. The Potency in test [4] is 4.69 µM (active); in test [18] it was 2.96 µM (active); in test [6], 8.33 µM (active); in test [7], 1.18 µM (active); in [8], 1.66 µM (active); in [9] it was 6.62 µM (active). The Potency in test [17] is 14.8 µM (active); in test [13], 7.43 µM (active); in test [14] it was 4.18 µM (active); in test [16], 18.7 µM (active).
For the compound `Cc1ccc2c(c1)C(=O)[C@]1(O)CCN(c3ccccc3)C1=N2`, the Potency result in test [1], in [3], in [4], in test [19], in test [6] and in test [7] was “inactive” each time. Also, the Potency result in test [9] and in test [11] was “inactive” each time. Moreover, in test [2], the outcome was inactive. In [17], the Potency was 11.8 µM (active).

These data come from PubChem BioAssay (NCATS).
